In the supplement of paper PMC8728848:
This is one part of a sample in which the strongest signals are shown more often than they occur.

Key:
Assay in all cases: glycan array binding signal (z-score within array); higher = stronger binding
Conditions in all cases: glycan notation: IUPAC condensed, linker removed
[1] = target: Fuc(a1-2)Gal(b1-3)GalNAc(b1-4)[Neu5Ac(a2-3)]Gal(b1-4)Glc
Outline: (§1)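 From the Consortium for Functional Glycomics database, 3228 arrays were curated, keeping only those whose protein sequence was available. Binding is given as a within-array Z-score averaged across arrays sharing a protein sequence and across linkers. Negative Z-scores can be read as non-binding.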

Fuc(a1-2)Gal(b1-3)GlcNAc = target: Fuc(a1-2)Gal(b1-3)GlcNAc
Outline: as §1

Fuc(a1-2)Gal(b1-4)Glc = target: Fuc(a1-2)Gal(b1-4)Glc
Outline: as §1

[2] = target: Fuc(a1-2)Gal(b1-4)GlcNAc6S
Outline: as §1

[3] = target: Fuc(a1-2)Gal(b1-4)[Fuc(a1-3)]GlcNAc(b1-2)Man(a1-3)[Fuc(a1-2)Gal(b1-4)[Fuc(a1-3)]GlcNAc(b1-2)Man(a1-6)]Man(b1-4)GlcNAc(b1-4)[Fuc(a1-6)]GlcNAc
Outline: as §1

[4] = target: Fuc(a1-2)[Gal(a1-3)]Gal(b1-3)GlcNAc
Outline: as §1

[5] = target: Fuc(a1-2)[Gal(a1-3)]Gal(b1-3)GlcNAc(b1-2)Man(a1-3)[Fuc(a1-2)[Gal(a1-3)]Gal(b1-3)GlcNAc(b1-2)Man(a1-6)]Man(b1-4)GlcNAc(b1-4)GlcNAc
Outline: as §1

[6] = target: Fuc(a1-2)[Gal(a1-3)]Gal(b1-4)Glc
Outline: as §1

[7] = target: Fuc(a1-2)[Gal(a1-3)]Gal(b1-4)GlcNAc
Outline: as §1

[8] = target: Fuc(a1-2)[Gal(a1-3)]Gal(b1-4)GlcNAc(b1-2)Man
Outline: as §1

[9] = target: Fuc(a1-2)[Gal(a1-3)]Gal(b1-4)GlcNAc(b1-2)Man(a1-3)[Fuc(a1-2)[Gal(a1-3)]Gal(b1-4)GlcNAc(b1-2)Man(a1-6)]Man(b1-4)GlcNAc(b1-4)[Fuc(a1-6)]GlcNAc
Outline: as §1

[10] = target: Fuc(a1-2)[Gal(a1-3)]Gal(b1-4)GlcNAc(b1-6)GalNAc
Outline: as §1

[11] = target: Fuc(a1-2)[GalNAc(a1-3)]Gal(b1-3)GlcNAc
Outline: as §1

[12] = target: Fuc(a1-2)[GalNAc(a1-3)]Gal(b1-4)GlcNAc(b1-2)Man
Outline: as §1

[13] = target: Fuc(a1-2)[GalNAc(a1-4)]Gal(b1-4)GlcNAc
Outline: as §1

[14] = target: Fuc(a1-3)[Gal(b1-4)]GlcNAc(b1-6)[Gal(b1-3)GlcNAc(b1-3)]Gal(b1-4)Glc
Outline: as §1

[15] = target: Fuc(a1-3)[Gal3S(b1-4)]GlcNAc
Outline: as §1

[16] = target: Gal(a1-3)Gal(b1-3)[Fuc(a1-4)]GlcNAc(b1-2)Man(a1-3)[Gal(a1-3)Gal(b1-3)[Fuc(a1-4)]GlcNAc(b1-2)Man(a1-6)]Man(b1-4)GlcNAc(b1-4)GlcNAc
Outline: as §1

[17] = target: Gal(a1-3)Gal(b1-4)GlcNAc(b1-2)Man
Outline: as §1

Gal(a1-3)GalNAc = target: Gal(a1-3)GalNAc
Outline: as §1

[18] = target: Gal(a1-4)Gal(b1-3)GlcNAc(b1-2)Man(a1-3)[Gal(a1-4)Gal(b1-3)GlcNAc(b1-2)Man(a1-6)]Man(b1-4)GlcNAc(b1-4)GlcNAc
Outline: as §1

Gal(b1-2)Gal = target: Gal(b1-2)Gal
Outline: as §1

[19] = target: Gal(b1-3)GlcNAc(b1-3)Gal(b1-4)[Fuc(a1-3)]GlcNAc
Outline: as §1

[20] = target: Gal(b1-3)[Fuc(a1-4)]GlcNAc(b1-6)GalNAc
Outline: as §1

[21] = target: Gal(b1-4)GlcNAc(b1-2)Man(a1-3)[Gal(b1-4)GlcNAc(b1-2)Man(a1-6)][GlcNAc(b1-4)]Man(b1-4)GlcNAc(b1-4)[Fuc(a1-6)]GlcNAc
Outline: as §1

[22] = target: Gal(b1-4)GlcNAc(b1-2)Man(a1-6)[GlcNAc(b1-2)Man(a1-3)]Man(b1-4)GlcNAc(b1-4)GlcNAc
Outline: as §1

[23] = target: Gal(b1-4)GlcNAc(b1-3)Gal(b1-4)GlcNAc(b1-3)Gal(b1-4)GlcNAc
Outline: as §1

[24] = target: Gal(b1-4)GlcNAc(b1-3)Gal(b1-4)GlcNAc(b1-3)Gal(b1-4)GlcNAc(b1-3)Gal(b1-4)GlcNAc(b1-2)[Gal(b1-4)GlcNAc(b1-3)Gal(b1-4)GlcNAc(b1-3)Gal(b1-4)GlcNAc(b1-3)Gal(b1-4)GlcNAc(b1-6)]Man(a1-6)[Gal(b1-4)GlcNAc(b1-3)Gal(b1-4)GlcNAc(b1-3)Gal(b1-4)GlcNAc(b1-3)Gal(b1-4)GlcNAc(b1-2)Man(a1-3)]Man(b1-4)GlcNAc(b1-4)[Fuc(a1-6)]GlcNAc
Outline: as §1

[25] = target: Gal(b1-4)GlcNAc(b1-3)Gal(b1-4)GlcNAc(b1-3)Gal(b1-4)GlcNAc(b1-3)Gal(b1-4)GlcNAc(b1-3)Gal(b1-4)GlcNAc(b1-2)Man(a1-3)[Gal(b1-4)GlcNAc(b1-3)Gal(b1-4)GlcNAc(b1-3)Gal(b1-4)GlcNAc(b1-3)Gal(b1-4)GlcNAc(b1-3)Gal(b1-4)GlcNAc(b1-2)Man(a1-6)]Man(b1-4)GlcNAc(b1-4)GlcNAc
Outline: as §1

[26] = target: Gal(b1-4)GlcNAc(b1-3)Gal(b1-4)GlcNAc(b1-3)Gal(b1-4)GlcNAc(b1-3)Gal(b1-4)GlcNAc(b1-3)Gal(b1-4)GlcNAc(b1-2)Man(a1-3)[Gal(b1-4)GlcNAc(b1-3)Gal(b1-4)GlcNAc(b1-3)Gal(b1-4)GlcNAc(b1-3)Gal(b1-4)GlcNAc(b1-3)Gal(b1-4)GlcNAc(b1-2)Man(a1-6)]Man(b1-4)GlcNAc(b1-4)[Fuc(a1-6)]GlcNAc
Outline: as §1

[27] = target: Gal(b1-4)GlcNAc(b1-3)Gal(b1-4)GlcNAc(b1-3)Gal(b1-4)GlcNAc(b1-3)Gal(b1-4)GlcNAc(b1-3)Gal(b1-4)GlcNAc(b1-3)Gal(b1-4)GlcNAc(b1-2)Man(a1-3)[Gal(b1-4)GlcNAc(b1-3)Gal(b1-4)GlcNAc(b1-3)Gal(b1-4)GlcNAc(b1-3)Gal(b1-4)GlcNAc(b1-3)Gal(b1-4)GlcNAc(b1-3)Gal(b1-4)GlcNAc(b1-2)Man(a1-6)]Man(b1-4)GlcNAc(b1-4)GlcNAc
Outline: as §1

[28] = target: Gal(b1-4)GlcNAc(b1-3)Gal(b1-4)GlcNAc(b1-3)[Gal(b1-4)GlcNAc(b1-3)Gal(b1-4)GlcNAc(b1-6)]GalNAc
Outline: as §1

[29] = target: Gal(b1-4)GlcNAc(b1-6)GalNAc
Outline: as §1

Gal3S(b1-4)Glc6S = target: Gal3S(b1-4)Glc6S
Outline: as §1

[30] = target: Gal3S(b1-4)[Fuc(a1-3)]Glc6S
Outline: as §1

Gal6S(b1-4)Glc = target: Gal6S(b1-4)Glc
Outline: as §1

[31] = target: GalNAc(b1-4)GlcNAc(b1-2)Man(a1-3)[GalNAc(b1-4)GlcNAc(b1-2)Man(a1-6)]Man(b1-4)GlcNAc(b1-4)GlcNAc
Outline: as §1

[32] = target: GlcNAc(b1-3)Gal(b1-4)GlcNAc
Outline: as §1

[33] = target: GlcNAc(b1-3)Gal(b1-4)GlcNAc(b1-3)Gal(b1-4)GlcNAc
Outline: as §1

[34] = target: GlcNAc(b1-3)Gal(b1-4)GlcNAc(b1-3)Gal(b1-4)GlcNAc(b1-3)Gal(b1-4)GlcNAc(b1-3)Gal(b1-4)GlcNAc(b1-2)Man(a1-3)[GlcNAc(b1-3)Gal(b1-4)GlcNAc(b1-3)Gal(b1-4)GlcNAc(b1-3)Gal(b1-4)GlcNAc(b1-3)Gal(b1-4)GlcNAc(b1-2)Man(a1-6)]Man(b1-4)GlcNAc(b1-4)[Fuc(a1-6)]GlcNAc
Outline: as §1

[35] = target: GlcNAc(b1-3)Gal(b1-4)GlcNAc(b1-3)Gal(b1-4)GlcNAc(b1-3)GalNAc
Outline: as §1

[36] = target: GlcNAc(b1-4)GlcNAc(b1-4)GlcNAc(b1-4)GlcNAc(b1-4)GlcNAc
Outline: as §1

Man(a1-6)Man = target: Man(a1-6)Man
Outline: as §1

[37] = target: Neu5Ac(a2-3)Gal(b1-3)GlcNAc(b1-2)Man(a1-3)[Neu5Ac(a2-3)Gal(b1-3)GlcNAc(b1-2)Man(a1-6)]Man(b1-4)GlcNAc(b1-4)GlcNAc
Outline: as §1

[38] = target: Neu5Ac(a2-3)Gal(b1-4)GlcNAc
Outline: as §1

[39] = target: Neu5Ac(a2-3)Gal(b1-4)GlcNAc(b1-3)Gal(b1-4)[Fuc(a1-3)]GlcNAc
Outline: as §1

[40] = target: Neu5Ac(a2-3)Gal(b1-4)GlcNAc(b1-3)GalNAc
Outline: as §1

Neu5Ac(a2-6)Gal = target: Neu5Ac(a2-6)Gal
Outline: as §1

[41] = target: Neu5Ac(a2-6)Gal(b1-4)GlcNAc(b1-2)Man
Outline: as §1

[42] = target: Neu5Ac(a2-6)Gal(b1-4)GlcNAc(b1-2)[Neu5Ac(a2-6)Gal(b1-4)GlcNAc(b1-4)]Man(a1-3)[GlcNAc(b1-4)][Neu5Ac(a2-6)Gal(b1-4)GlcNAc(b1-2)[Neu5Ac(a2-6)Gal(b1-4)GlcNAc(b1-6)]Man(a1-6)]Man(b1-4)GlcNAc(b1-4)GlcNAc
Outline: as §1

[43] = target: Neu5Ac(a2-6)GlcNAc(b1-4)GlcNAc(b1-4)GlcNAc
Outline: as §1

[44] = target: Neu5Ac(a2-8)Neu5Ac(a2-3)Gal(b1-3)GalNAc(b1-4)[Neu5Ac(a2-3)]Gal(b1-4)Glc
Outline: as §1

[45] = target: Neu5Ac(a2-8)Neu5Ac(a2-8)Neu5Ac(a2-3)[Gal(b1-3)GalNAc(b1-4)]Gal(b1-4)Glc
Outline: as §1

[46] = target: Neu5Gc(a2-3)Gal(b1-3)[Fuc(a1-4)]GlcNAc
Outline: as §1

B1: Gal 8 (Mus musculus), Q9JL15 (protein)
chain: MGGSHHHHHHGMASMLSLNNLQNIIYNPIIPYVGTITEQLKPGSLIVIRGHVPKDSERFQVDFQLGNSLKPRADVAFHFNPRFKRSSCIVCNTLTQEKWGWEEITYDMPFRKEKSFEIVFMVLKNKFQVAVNGRHVLLYAHRISPEQIDTVGIYGKVNIHSIGFRFSSASALPHTLGDLQSMETSALGLTQINRENIQKPGKLQLSLPFEARLNASMGPGRTVVIKGEVNTNARSFNVDLVAGKTRDIALHLNPRLNVKAFVRNSFLQDAWGEEERNITCFPFSSGMYFEMIIYCDVREFKVAINGVHSLEYKHRFKDLSSIDTLSVDGDIRLLDVRSW
glycan array binding signal (z-score) [1]: -0.259
glycan array binding signal (z-score) (Fuc(a1-2)Gal(b1-3)GlcNAc): 0.14
glycan array binding signal (z-score) (Fuc(a1-2)Gal(b1-4)Glc): 0.021
glycan array binding signal (z-score) [2]: -0.038
glycan array binding signal (z-score) [3]: -0.529
glycan array binding signal (z-score) [4]: 3.88
glycan array binding signal (z-score) [5]: 3.71
glycan array binding signal (z-score) [6]: 2.26
glycan array binding signal (z-score) [7]: 3.76
glycan array binding signal (z-score) [8]: 2.84
glycan array binding signal (z-score) [9]: 3.64
glycan array binding signal (z-score) [10]: -0.535
glycan array binding signal (z-score) [11]: 1
glycan array binding signal (z-score) [12]: 3.48
glycan array binding signal (z-score) [13]: -0.537
glycan array binding signal (z-score) [14]: 0.008
glycan array binding signal (z-score) [15]: -0.521
glycan array binding signal (z-score) [16]: -0.204
glycan array binding signal (z-score) [17]: 0.378
glycan array binding signal (z-score) (Gal(a1-3)GalNAc): -0.533
glycan array binding signal (z-score) [18]: -0.534
glycan array binding signal (z-score) (Gal(b1-2)Gal): -0.521
glycan array binding signal (z-score) [19]: 0.099
glycan array binding signal (z-score) [20]: -0.515
glycan array binding signal (z-score) [21]: -0.123
glycan array binding signal (z-score) [22]: -0.108
glycan array binding signal (z-score) [23]: 0.937
glycan array binding signal (z-score) [24]: 2.76
glycan array binding signal (z-score) [25]: 3.48
glycan array binding signal (z-score) [26]: 3.61
glycan array binding signal (z-score) [27]: 3.5
glycan array binding signal (z-score) [28]: -0.063
glycan array binding signal (z-score) [29]: -0.214
glycan array binding signal (z-score) (Gal3S(b1-4)Glc6S): 0.566
glycan array binding signal (z-score) [30]: -0.498
glycan array binding signal (z-score) (Gal6S(b1-4)Glc): -0.532
glycan array binding signal (z-score) [31]: -0.195
glycan array binding signal (z-score) [32]: -0.163
glycan array binding signal (z-score) [33]: 1.11
glycan array binding signal (z-score) [34]: 3.01
glycan array binding signal (z-score) [35]: 0.651
glycan array binding signal (z-score) [36]: -0.54
glycan array binding signal (z-score) (Man(a1-6)Man): -0.51
glycan array binding signal (z-score) [37]: -0.466
glycan array binding signal (z-score) [38]: -0.517
glycan array binding signal (z-score) [39]: -0.215
glycan array binding signal (z-score) [40]: -0.525
glycan array binding signal (z-score) (Neu5Ac(a2-6)Gal): -0.511
glycan array binding signal (z-score) [41]: -0.548
glycan array binding signal (z-score) [42]: -0.602
glycan array binding signal (z-score) [43]: -0.545
glycan array binding signal (z-score) [44]: 0.316
glycan array binding signal (z-score) [45]: -0.539
glycan array binding signal (z-score) [46]: -0.514
